Screening data from PubChem.
RORg inh: inhibitors of mouse ROR gamma transcriptional activity | P51450 | Drosophila S2 Gal4-RORgamma UAS-luciferase reporter, 20 h | Potency, µM (top dose mostly 53.6 µM), for inactives: top-dose activity change, negative = inhibition, usual class: inhibitors | 310,000 compounds, 5.4% hits | AID 2551; further: on the % scale 0 is the no-effect control and ±100 the full control effect; nearly all actives have a fitted effect of over 60% in size
Target sequence (P51450 whole entry, looked up, the tested form may be a part): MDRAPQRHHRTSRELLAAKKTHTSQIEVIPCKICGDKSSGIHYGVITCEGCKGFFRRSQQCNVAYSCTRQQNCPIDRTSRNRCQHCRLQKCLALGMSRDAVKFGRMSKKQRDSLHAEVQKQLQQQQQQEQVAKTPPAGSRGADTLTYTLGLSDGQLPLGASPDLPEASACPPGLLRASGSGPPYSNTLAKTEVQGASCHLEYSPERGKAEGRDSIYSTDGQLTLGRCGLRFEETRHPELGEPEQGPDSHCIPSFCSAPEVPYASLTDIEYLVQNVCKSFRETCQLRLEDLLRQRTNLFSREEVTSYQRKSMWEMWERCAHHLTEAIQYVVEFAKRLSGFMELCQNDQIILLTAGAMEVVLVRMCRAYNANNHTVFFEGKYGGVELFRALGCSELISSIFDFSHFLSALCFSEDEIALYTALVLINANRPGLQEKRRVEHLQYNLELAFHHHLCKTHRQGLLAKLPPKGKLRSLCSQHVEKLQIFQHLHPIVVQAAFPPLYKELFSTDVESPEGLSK
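Drosophila Schneider cells stably carrying a metallothionein-driven Gal4 DBD–ROR gamma fusion and a UAS-Photinus luciferase reporter were exposed to compound for 1 hr, then induced with copper sulfate (700 uM final) for 20 hr at ambient temperature before luminescence reading.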
HepG2 viability: HepG2 cytotoxicity, counter-screen for TGF-b inhibitors; Potency, µM (top dose mostly 46.1 µM), without a hit: top-dose activity change, negative = cytotoxicity, most hits filed as cytotoxic; AID 588856; 410,000 compounds, 0.76% hits; HepG2 CAGA-GFP viability, ATP luminescence, 18 h
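HepG2 CAGA-GFP cells (1000/well, DMEM with 1% FBS) received compound, then TGF-beta at 500 pg/mL final, and were incubated 18 hours at 37 degrees C. Viability was read by CellTiter-Glo luminescence. Media-only wells were set as complete cell-killing and DMSO as no toxicity.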
ATXN2 expr inh: ATXN2 expression inhibition. HEK-293 ATXN2-luciferase reporter, luminescence, 24 h. Potency, µM (titrated, usually from 57 µM), for the others: at the top dose activity change, negative = inhibition, usual class: inhibitors. 360,000 compounds, 0.72% hits. AID 1745845; further: on the % scale 0 is the no-effect control and ±100 the full control effect; nearly all actives have a fitted effect of over 55% in size
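ATXN2-luciferase reporter cells (luciferase flanked by upstream and downstream ATXN2 gene portions) were treated 24 h at 37 °C with compounds at up to 57 uM. SteadyGlo luminescence gave expression; GF-AFC fluorescence gave viability.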
S2 tox: cell viability loss in ATXN counter-screen; AID 651635; S2 cells (HEK-293 line with an ATXN2-luciferase reporter) viability, CellTiter-Fluor protease fluorescence, 24 h; 400,000 compounds, 0.49% hits; Potency, µM (highest dose often 56.7 µM), usual class: cytotoxic; further: nearly all actives have a fitted effect of over 40% in size
TGFb inhibitor: blocks TGF-b signaling; Potency, µM (titrated, usually from 46.1 µM), without a hit: top-dose activity, negative = inhibition, usual class: inhibitors; AID 588855; HepG2 CAGA-GFP TGF-b/SMAD3 reporter, GFP fluorescence, 18 h; TGF-beta stimulated, 500 pg/mL final; 410,000 compounds, 1.2% hits; further: on the % scale 0 is the no-effect control and ±100 the full control effect; nearly all actives have a fitted effect of over 65% in size
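HEPG2 CAGA-GFP, 1000 cells/well; 2 h settle, 37 C; cpd via pin tool; TGF-b 500 pg/mL final; 18 h, 37 C; GFP imaging ex488/em500-530; %Activity normalised to -TGF-b and +DMSO controls; CRC fit, curve class.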
Gal4-VP16 FLuc: inhibits Gal4-VP16 luciferase reporter, ROR gamma counter-screen. Drosophila S2 Gal4-VP16 UAS-luciferase, luminescence, 20 h. Potency, µM (highest dose often 53.6 µM), inactives show at the highest dose activity, negative = inhibition, hits mostly inhibitors. 310,000 compounds, 3.5% hits. AID 2546;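 further: Gal4-VP16 expression switched on by copper sulfate through the metallothionein promoter; on the % scale 0 is the no-effect control and ±100 the full control effect; nearly all actives have a fitted effect of over 50% in size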
* = called active by the depositor; i = inactive; u = inconclusive; x = not tested or not shown; [ ] = another dose, or the depositor's remark. Hits are enriched below; roughly 6.3% of the tested compounds scored in any of these assays. The call rests on the fitted dose curve; in most records, active means well fitted curve in the direction sought with a large enough effect; inconclusive means small, poorly fitted or top-dose-only effect, or another doubt; inactive means no such curve, though single readings can be large; an effect the other way counts as inactive or inconclusive. Potency means the concentration at half of the fitted maximal effect.

SMILES | RORg inh | HepG2 viability | ATXN2 expr inh | S2 tox | TGFb inhibitor | Gal4-VP16 FLuc
COc1ccc(CCNC(=O)C2CCN(S(=O)(=O)c3cccc4cccnc34)CC2)cc1OC | 7% | -3% | 2% | i | 9% | -3%
CN(C(=O)CSc1nncn2c1cc1occc12)c1ccccc1 | x | -11% | x | x | u | x
CNC(=O)NC(=S)NC(=O)c1cccc(Cl)c1 | 14µM* | -3% | 0% | i | -3% | 9%[10 µM]
CNC(=O)NC(=S)NC(=O)c1ccccc1Cl | u | -1% | -7% | i | -25% | 18%
Cn1nnnc1Sc1ncnc2scc(-c3cccc(C(F)(F)F)c3)c12 | x | -112% | 14µM* | 16µM* | u | x
Cc1ccc(-c2noc(CSc3ccccc3)n2)cc1 | u | -13% | 106% | i | -23% | 2µM*
CCCCNC1=CC(=O)C(NCCCC)=CC1=O | x | -1% | -19% | u | -10% | x
CC(C)CCNC(=O)C1CCN(C(=O)c2cc3sccc3n2Cc2ccc(Cl)cc2)CC1 | x | -21% | x | x | 6.3µM* | x
Cc1cccc(Nc2nn3c(=O)c4cc5c(cc4nc3s2)OCO5)c1 | x | -14% | 11% | i | 7% | x
Cc1ccc(-c2csc(C3C(N)=NC(S)=C(C#N)C34CCCCC4)n2)cc1 (stereo not drawn) | 5µM* | 5% | 17% | i | -2% | u
Nc1c(-c2ccc(Cl)cc2)cnn1-c1ccccc1 | -27% | -21% | 28% | i | 1% | 4%
CC(C)c1ccc(Nc2nnc(SCC(=O)Nc3ncc(S(=O)(=O)c4ccc([N+](=O)[O-])cc4)s3)s2)cc1 | 10µM* | 0% | x | u | 3% | -4%
Cc1ccc(-n2c(Cc3noc4ccccc34)n[nH]c2=S)cc1 | -7% | -14% | -10% | i | 10% | -27%
Cc1cccc(C(O)c2ncc(-c3ccc4ccccc4c3)[nH]2)c1C (stereo not drawn) | x | -4% | 6% | i | 1% | x
Brc1ccc(CNc2ccc3ncccc3c2)cc1 | u | -32% | x | i | u | 7.1µM*
COc1ccc(C(=O)NNC(=O)c2cc3cc(OC)ccc3oc2=O)cc1 | -7% | 12% | -4% | i | -1% | 4%
COC(=O)C1CCCCN1Cc1ccc2c(c1)CN(C(=O)c1csc(-c3cccs3)n1)CCO2 (stereo not drawn) | x | x | x | i | x | x
COc1ccccc1-n1cc(-c2ccc(C)cc2)[nH]c1=S | 2.8µM* | -1% | 7% | i | -5% | 7.1µM*
S=C1NC[C@H](Cc2ccccc2)N1CC1CCN(CCCC2CCCC2)CC1 | x | -28% | -16% | u | -15% | x
Cc1ccc(CNC(=O)C2COc3ccccc3C2)cc1 (stereo not drawn) | x | 2% | 6% | i | 3% | x
CC(NC(=O)COC(=O)c1ccco1)C12CC3CC(CC(C3)C1)C2 (stereo not drawn) | x | -19% | x | x | -2% | x
Cc1ccc2oc(-c3cccc(N)c3)nc2c1 | 11µM* | -31% | 33% | i | 2% | u
O=C(CSc1nnc(CNC(=O)c2ccco2)o1)Nc1nc2ccccc2s1 | 2.5µM* | -35% | x | i | -7% | 10µM*
O=C1C(Cl)=C(NC2CCc3ccccc32)C(=O)c2ncccc21 (stereo not drawn) | 4.5µM* | x | x | x | x | 4.5µM*
Cc1cc(C(=O)Nc2cccc(-c3nc(CNC(=O)c4sc(C)nc4C)c(C)o3)c2)c(C)o1 | x | x | x | i | x | x
NC(c1csc(NC(=O)c2cccc(OC(F)(F)F)c2)n1)c1ccccc1Cl (stereo not drawn) | x | -84% | 32µM* | u | 11µM* | x
Cc1ccc(S(=O)(=O)N2CCC(N3CCN(C)CC3)CC2)cc1Cl | -26% | 9% | -13% | u | -21% | -11%
O=C(NN=C1CCCCCC1)c1ccc(Cl)s1 | u | 2% | 1% | i | -14% | 13µM*
CC(=O)c1cc(NC(=O)c2cccc(C(F)(F)F)c2)c(=O)oc1C | 3.2µM* | -17% | -2% | i | -2% | 7.1µM*
Cc1ccc2nc(SCC(=O)NCC3Cc4cccc(-c5nc(C)cnc5C)c4O3)[nH]c2c1 (stereo not drawn) | x | x | x | i | x | x
